Screening data: PubChem BioAssay, Broad Institute
A selection: hits, their analogues and other compounds. The true share with any hit is near 1.8%.
PDI inh = PDI (human) enzyme inhibition; P07237; PDI insulin aggregation turbidity, A650, 90 min; inhibition, % at 10 µM; hit rate 0.052% among 350,000;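 active = mean inhibition across replicates of 30% or more, whatever share of single replicates reach that level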
ERp5 block = ERp5 (human) disulfide isomerase inhibition | Q15084 | ERp5 insulin aggregation, absorbance 650 nm, 90 min | hit rate 0.05% among 350,000 | inhibition, % at 9.99 µM | AID 651711;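 active = mean replicate inhibition above about 25%, with every replicate also reaching it, limit read from the data, passing the limit was not always enough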
AF4-AF9 inh = inhibitors of human MLL-AF4/AF9 interaction; P42568; inhibition, % at 10 µM; AlphaScreen, biotin-AF4 peptide binding to FLAG-AF9; hit rate 0.47% among 350,000;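 active = every replicate reaching a set inhibition limit, whatever the replicate mean, cut at about 25% in these data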;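 also: 0% = plate neutral control median and 100% = total signal loss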
DENV2 CPE rescue = inhibitors of DENV2 cytopathic effect | DENV2-infected cells, cytopathic effect rescue, plate reader | CPE inhibition, % at 9.99 µM | hit rate 1.7% among 350,000; in the data active = CPE inhibition above about 20%, passing the limit was not always enough; tested in BHK-21 cells;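 also: 0% = median of neutral control wells and 100% = median of positive control wells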
ERAP1 HTS inh = inhibitors of human ERAP1 aminopeptidase; recombinant ERAP1, Leu-AMC fluorescence, 60 min; inhibition, % at 10.7 µM; hit rate 0.15% among 340,000;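 active = mean replicate inhibition of at least 30%, or all replicates individually reaching that 30% level; inactive = mean below 30% and not every replicate reaching it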;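 also: 0% = neutral control wells and 100% = L-leucinethiol positive control wells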
Target sequence (Q9NZ08 whole entry, looked up): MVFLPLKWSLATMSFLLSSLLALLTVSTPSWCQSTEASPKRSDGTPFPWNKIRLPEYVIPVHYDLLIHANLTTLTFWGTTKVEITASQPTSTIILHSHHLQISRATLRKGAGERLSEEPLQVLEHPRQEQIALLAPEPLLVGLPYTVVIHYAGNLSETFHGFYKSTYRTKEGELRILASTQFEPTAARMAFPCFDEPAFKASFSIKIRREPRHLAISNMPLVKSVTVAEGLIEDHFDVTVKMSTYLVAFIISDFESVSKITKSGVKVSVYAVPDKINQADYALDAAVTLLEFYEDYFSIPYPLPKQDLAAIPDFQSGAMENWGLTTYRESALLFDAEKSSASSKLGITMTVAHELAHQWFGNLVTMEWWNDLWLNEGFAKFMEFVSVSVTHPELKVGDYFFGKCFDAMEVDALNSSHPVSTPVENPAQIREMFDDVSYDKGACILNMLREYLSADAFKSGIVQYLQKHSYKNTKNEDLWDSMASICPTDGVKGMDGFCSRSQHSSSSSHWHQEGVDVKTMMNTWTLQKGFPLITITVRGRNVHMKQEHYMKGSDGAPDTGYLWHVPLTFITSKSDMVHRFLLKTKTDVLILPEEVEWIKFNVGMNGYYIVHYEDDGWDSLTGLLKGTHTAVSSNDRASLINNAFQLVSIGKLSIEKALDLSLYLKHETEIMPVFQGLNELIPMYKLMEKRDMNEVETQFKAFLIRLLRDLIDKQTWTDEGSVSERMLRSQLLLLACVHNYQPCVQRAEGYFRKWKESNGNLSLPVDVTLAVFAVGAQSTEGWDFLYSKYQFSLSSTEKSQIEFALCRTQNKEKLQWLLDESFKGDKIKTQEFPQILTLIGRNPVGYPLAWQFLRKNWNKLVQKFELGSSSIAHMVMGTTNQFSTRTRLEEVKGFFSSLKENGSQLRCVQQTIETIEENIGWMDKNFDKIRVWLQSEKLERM
Starred values were filed as active, the others as inactive; ? = inconclusive; . = no result shown.

SMILES	PDI inh	ERp5 block	AF4-AF9 inh	DENV2 CPE rescue	ERAP1 HTS inh
O=C(C[C@@H]1CC[C@H]2[C@@H](COC[C@@H](O)CN2S(=O)(=O)c2cccc(Cl)c2)O1)N1CCOCC1	.	-6.6	-2.1	24.1*	-1.1
C[C@H]1CCCCO[C@H](CN(C)S(=O)(=O)c2ccc(Cl)cc2)[C@@H](C)CN([C@@H](C)CO)C(=O)c2cc(NC(=O)C3CCCCC3)ccc2O1	.	3.3	-0.3	-2.2	0.2
C[C@H]1CN([C@@H](C)CO)C(=O)Cc2cc(NC(=O)Nc3ccccc3)ccc2O[C@H]1CN(C)C(=O)Nc1ccc2c(c1)OCO2	.	-5.6	-1.5	.	1.2
CNC[C@@H]1Oc2cc(-c3cncnc3)ccc2S(=O)(=O)N([C@H](C)CO)C[C@H]1C	.	2.1	2.5	11.8	2.3
CCS(=O)(=O)Nc1ccc2c(c1)C(=O)N(C)C[C@H](OC)[C@@H](C)CN(C(=O)COC)[C@H](C)CO2	.	-0.4	3.4	81.9*	1.4
CCCNC(=O)C[C@H]1CC[C@H]2[C@@H](COC[C@@H](O)CN2C(=O)C2CCOCC2)O1	.	-4.4	-3.1	-1.3	1.9
COc1cccc(C(=O)Nc2ccc3c(c2)C(=O)N(C)C[C@H](OC)[C@@H](C)CN(C(C)=O)[C@@H](C)CO3)c1	.	8.7	-2.4	-11.1	5.2
C[C@H](CO)N1C[C@H](C)[C@H](CN(C)CC2CC2)Oc2ccc(NC(=O)CCC(F)(F)F)cc2CC1=O	.	3.5	-1.7	20.7*	1.6
O=C(Nc1ccc(S(=O)(=O)NC2=NCCCCC2)cc1)c1cccs1	-1.3	-7.3	-2.1	65.4*	-1.2
C[C@@H]1CCCCO[C@H](CN(C)C(=O)Nc2ccc(C(F)(F)F)cc2)[C@H](C)CN([C@H](C)CO)C(=O)c2cc(NS(=O)(=O)c3ccc(F)cc3)ccc2O1	.	-3.8	-1.9	70.9*	-2.6
O=C(c1cc(COc2cccc3cccnc23)on1)N1CCC[C@H]1CO	-7.2	8.1	40.6*	0.2	-5.6
O=C(C[n+]1ccsc1)c1ccccc1	3.4	0.5	-5.9	31.4*	2.1
N#Cc1ccc(-c2ccc([C@@H]3[C@H]4CNCC(=O)N4[C@H]3CO)cc2)cc1	.	2.1	-1.2	-5.5	-0.4
CCCN(C)C[C@H]1Oc2ncc(-c3ccccc3)cc2C(=O)N([C@H](C)CO)C[C@H]1C	.	5.8	-0.3	0.9	0.9
C[C@H](CO)N1C[C@H](C)[C@@H](CN(C)S(=O)(=O)c2ccccc2)Oc2ncc(C#CC3CCCCC3)cc2C1=O	.	-10.8	3.4	-1.6	-0.4
C[C@H](CO)N1C[C@H](C)[C@H](CN(C)Cc2ccc(C(=O)Nc3ccccc3N)cc2)Oc2ccc(NC(=O)Cn3cnnn3)cc2CC1=O	.	5.2	1.0	55.0*	-0.4
Cc1ccc(-c2csc(NC(=O)CSc3nc4ccccc4c(=O)n3CCCN(C)C)n2)cc1	-73.7	-1.0	35.6*	.	-4.2
O=C(NC[C@H]1CC[C@H]2[C@H](CN2Cc2cccc(Cl)c2)O1)C1CCOCC1	.	-2.9	-4.2	58.2*	-0.6
CC(NC(=O)CCc1ccccc1)c1ccc2c(c1)OCO2 (stereo unspecified)	16.3	-0.8	-8.8	28.6*	-4.5
c1cncc(-c2ccc(C3[C@H]4CNC[C@@H]3N4CC3CCCCC3)cc2)c1 (stereo partly specified)	.	-0.5	?	-4.2	-4.8
CC1CCN(Cc2cc(=O)oc3cc(O)c(Cl)cc23)CC1	-6.7	0.9	-1.7	-1.7	59.6*
CC(C)c1onc(C(=O)N2CCOCC2)c1[N+](=O)[O-]	4.9	1.2	-4.3	-8.7	-2.9
C[C@H]1CN([C@@H](C)CO)C(=O)Cc2cc(NS(=O)(=O)c3cccs3)ccc2O[C@@H]1CN(C)Cc1ccncc1	.	.	.	9.4	.
Cc1cc(NC(=O)COC(=O)Cn2[nH]c(=O)c3ccccc3c2=O)c([N+](=O)[O-])cc1C	22.7	3.6	-2.2	52.1*	-0.1
O=C(C[C@@H]1C[C@@H]2c3cc(NC(=O)Nc4ccccc4F)ccc3O[C@@H]2[C@H](CO)O1)NCC1CC1	.	-0.6	0.4	67.6*	6.0
SMILES	PDI inh	ERp5 block	AF4-AF9 inh	DENV2 CPE rescue	ERAP1 HTS inh
O=C(NCc1ccccc1Cl)c1cc(=O)[nH]c2ccccc12	7.1	0.8	0.0	-1.3	48.3*
CN(C)C(=O)c1cccc(-c2ccc3n(c2=O)C[C@@H]2N[C@H]3[C@H](C(=O)NC3CCC3)[C@H]2CO)c1	.	4.5	-0.2	-7.1	-0.8
CC(NC(=O)CN1CCCC1)c1ccccc1 (stereo unspecified)	2.5	0.9	-2.7	23.6*	0.9
O=C(Cc1cccs1)NCCc1ccc(F)cc1	2.3	-0.5	-4.7	-2.0	-3.7
O=C(NC1CCN(Cc2ccccc2)CC1)c1ccc(CS(=O)c2ccc(F)cc2)o1 (stereo unspecified)	-15.1	.	0.5	8.5	-3.0
CCCNC(=O)N1CCC2(CC1)CN(C(=O)CC)[C@H](CO)c1[nH]c3cc(OC)ccc3c12	.	-6.8	0.2	10.5	2.3
Cc1noc(C)c1S(=O)(=O)N(C)C[C@@H]1Oc2ccc(NC(=O)Nc3ccc(C(F)(F)F)cc3)cc2CC(=O)N([C@H](C)CO)C[C@H]1C	.	.	.	-5.4	.
COC[C@@]12C[C@H]3C(=O)N(Cc4ccccc4)C(=O)[C@H]3[C@@H](CO1)/C2=C\c1ccccc1	.	4.8	-0.9	0.9	0.9
CC(=O)N(C)C[C@@H]1Oc2cc(C#CCC(C)C)ccc2S(=O)(=O)N([C@@H](C)CO)C[C@H]1C	.	1.5	3.9	4.7	0.3
Cc1ccc(NC(=S)NCC2CCN(C(C)c3ccccc3)C2)cc1C (stereo unspecified)	1.0	0.6	25.1*	-2.4	1.9
Cn1c(COc2ccccc2)nnc1SCC(=O)Nc1nnc(C2CC2)s1	-1.9	26.9*	-24.2	-10.8	3.7
Cc1noc(C)c1NC(=O)N(C)C[C@@H]1Oc2ccc(NC(=O)Cc3cn(C)c4ccccc34)cc2C(=O)N([C@H](C)CO)C[C@@H]1C	.	1.3	-10.7	4.1	-4.1
Cc1noc(C)c1NC(=O)N(C)C[C@@H]1Oc2c(NS(C)(=O)=O)cccc2C(=O)N([C@@H](C)CO)C[C@@H]1C	.	-4.0	-12.7	-5.2	-1.0
CC1(C(=O)NCc2cccs2)Cc2c(-c3cccc(C(F)(F)F)c3)ccnc2O1 (stereo unspecified)	-51.7	1.3	-0.3	27.2*	5.4
CCCN1CCC(=O)N([C@H](CN=[N+]=[N-])Cc2ccccc2)CC1	7.6	-1.5	42.8*	-0.2	-4.5
C[C@H](CO)N1C[C@H](C)[C@H](CN(C)Cc2ccccc2)OCCCC[C@H](C)Oc2ccc(NS(=O)(=O)c3cccs3)cc2C1=O	.	-1.2	4.6	-3.0	-8.0
O=C1CC(c2ccc(O)cc2)Oc2cc(O)cc(O)c21 (stereo unspecified)	-1.6	-2.7	2.4	3.0	1.4
C[C@@H]1CN([C@@H](C)CO)C(=O)c2cccc(NS(C)(=O)=O)c2O[C@H]1CN(C)Cc1ccc(C(=O)Nc2ccccc2N)cc1	.	22.9	5.9	-5.4	-1.6
Cc1nc2ccc(NC(=O)c3ccccc3)cc2s1	-5.6	-2.3	-1.4	-2.3	2.2
COCC(=O)N(C)C[C@@H]1Oc2cc(C#C[C@H](C)O)ccc2S(=O)(=O)N([C@H](C)CO)C[C@@H]1C	.	-2.5	-2.6	1.1	-3.3
